Measured values taken from PubChem BioAssay (Tox21).
Several values for one entry are separate records, joined by “and”; a condition that tells them apart may be missing. Equal values may be shown once. Inconclusive results are not listed. Where a call stands in place of a potency, no number is given. Activity calls are given as the source filed them. Calls come from the whole dose curve; as a rule, active = well fitted cell-killing curve with a large enough effect in the repeat runs; inconclusive = weak or mixed curves, or effect the other way; inactive = flat fitted curve, though single readings scatter.

Test: qHTS assay to identify small molecule antagonists of the constitutive androstane receptor (CAR) signaling pathway - cell viability counter screen (AID 1224837); note: nearly all actives have a fitted effect of over 45% in size
Settings: HepG2-CYP2B6-hCAR viability, CellTiter-Fluor, 23 h, co-treated with 50 nM CITCO; series mostly up to 92.4 µM
Description: National Center for Advancing Translational Sciences [NCATS]
NIH Chemical Genomics Center [NCGC]
U.S. Environmental Protection Agency [EPA]
National Institutes of Environmental Health Sciences [NIEHS]
National Toxicology Program [NTP]
U.S. Food and Drug Administration [FDA]
The constitutive androstane receptor (CAR) is a nuclear receptor which regulates multiple drug metabolizing enzymes (DMEs) and transporters. Activating CAR will generally increase the transcription and subsequent translation of CYP2B6 and CYP3A4. These two DMEs represent about 50% of the drug metabolizing potential in the body. When CAR is deactivated, the metabolizing potential in the body will decrease, subsequently increasing the toxicity in the body or lowering the therapeutic potential of a pro-drug. Recently, there have also been studies performed indicating CARs role in energy metabolism and cancer therapy. Therefore, inhibiting CARs activity could have a potential effect on diabetes and cancer. Identifying environmental toxins and compounds which modulate CAR, through the use of the Tox21 10K compound collection, will be an important step in determining the toxicity and potential therapeutic effects these factors will have on the human body. To differentiate true CAR antagonists from cytotoxic substances, the assay is multiplexed with a cell viability assay.
Tox21 Assay Protocol Summary:
A double-stable (hCAR and CYP2B6-2.2kb) transfected cell line, derived from human hepatoma (HepG2) cells, was utilized for the duration of the quantitative high-throughput screens. The HepG2-CYP2B6-hCAR cells were dispensed at 2500 cells/4 uL/well in 1536-well white solid bottom plates using a Multidrop Combi. After the assay plates were incubated at 37 C/5% CO2 for 4 hrs, 23 nL of compounds at 15 concentrations (from 5-48 columns) or positive control (from 1 to 4 columns) were transferred to the assay plates using a Pintool station. One uL of CITCO (final concentration = 50 nM) was added, using a Flying Reagent Dispenser, inside each well. After a 23 hr incubation period at 37 C/5% CO2, 1 uL of CellTiter-Fluor reagent was added into each well of the assay plates using a Flying Reagent Dispenser. The fluorescence intensity in the plates was then measured using a ViewLux plate reader.
Potency is the fitted concentration of half-maximal effect.

Row | Compound | Potency
1 | OCC1CCCO1 (stereo not given) | inactive
2 | CC(=O)CCc1ccccc1 | inactive
3 | C=C1C2CCC(C2)C1(C)C (stereo not given) | inactive
4 | CC(C)NCC(O)COc1cccc2ccccc12 (stereo not given) | inactive
5 | Oc1ccc2ccccc2c1N=Nc1ccccc1 | 30.6 µM (active)
6 | C[C@@H]1O[C@@H](OC[C@H]2O[C@@H](Oc3c(-c4ccc(O)c(O)c4)oc4cc(O)cc(O)c4c3=O)[C@H](O)[C@@H](O)[C@@H]2O)[C@H](O)[C@H](O)[C@H]1O | inactive
7 | COCC(C)O (stereo not given) | inactive
8 | O=[N+]([O-])c1cc(N(CCO)CCO)ccc1NCCO | inactive
9 | CC1=C(CC(=O)O)c2cc(F)ccc2/C1=C\c1ccc(S(C)=O)cc1 (stereo not given) | inactive
10 | O=S(=O)(Oc1ccc(Cl)cc1Cl)c1ccccc1 | inactive
11 | O=C1N=C(O)CN1/N=C/c1ccc(-c2ccc([N+](=O)[O-])cc2)o1 | inactive
12 | C=CC(=O)OCCCCCCCC(C)C | inactive
13 | CCOC(=O)C1OC1c1ccccc1 (stereo not given) | inactive
14 | Cc1ccc(N)c(S(=O)(=O)O)c1 | inactive
15 | CCC(C)C=O (stereo not given) | inactive
16 | CC(C)(CO)COC(=O)C(C)(C)CO | inactive
17 | CC(=O)Nc1ccc(C(=O)O)cc1 | inactive
18 | OC1CCCC1 | inactive
19 | O=C(c1ccc(O)cc1)c1ccc(O)cc1O | inactive
20 | CCCCC(CC)C(=O)OCCOCCOCCOC(=O)C(CC)CCCC (stereo not given) | inactive

Row | Compound | Potency
21 | CCCCC(CC)COC(=O)/C=C\C(=O)OCC(CC)CCCC (stereo not given) | inactive
22 | C=C(C)C(=O)OCC(CC)(COC(=O)C(=C)C)COC(=O)C(=C)C | inactive
23 | CCOC(=O)[C@H](CCc1ccccc1)N[C@@H](C)C(=O)N1Cc2ccccc2C[C@H]1C(=O)O | inactive
24 | CC1=C(/C=C/C(C)=C/C=C/C(C)=C/CO)C(C)(C)CCC1 | inactive
25 | Cc1ccc(C)c(C)c1 | inactive
26 | CC(C)n1c(/C=C/[C@@H](O)C[C@@H](O)CC(=O)O)c(-c2ccc(F)cc2)c2ccccc21 | inactive
27 | CS(=O)(=O)c1ccc([C@@H](O)[C@@H](CO)NC(=O)C(Cl)Cl)cc1 | inactive
28 | OCC#CCO | inactive
29 | Oc1ccc2ccccc2c1 | inactive
30 | O=C1O[C@H](CO)[C@@H](O)[C@H](O)[C@H]1O | inactive
31 | c1ccc2[nH]cnc2c1 | inactive
32 | C[C@@H](O)[C@H]1C(=O)N2C(C(=O)O)=C(S[C@@H]3CN[C@H](C(=O)N(C)C)C3)[C@H](C)[C@H]12 | inactive
33 | CC1(C)CC(N=C=O)CC(C)(CN=C=O)C1 (stereo not given) | inactive
34 | O=C(Cl)c1c(Cl)c(Cl)c(C(=O)Cl)c(Cl)c1Cl | inactive
35 | C=C(C)C(=O)OCCC[Si](OC)(OC)OC | inactive
36 | Clc1cc(Cl)c(Cl)cc1Cl | inactive
37 | CN(C)c1ccc(C(=N)c2ccc(N(C)C)cc2)cc1 | 24 µM (active) and 26.3 µM (active)
38 | OC[C@@H](O)[C@H](O)[C@H](O)[C@@H](O)CO | inactive
39 | O=[N+]([O-])c1cccc(Cl)c1 | inactive
40 | O=C1CCCCC1 | inactive
